In all, about 340,000 compounds went through this assay and about 8,500 (2.5%) were called active.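 Rule for the calls: active = melting temperature shift of at least 10% of the positive control shift, at one fixed dose; inactive = the rest.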 For the sample, actives were picked, then their nearest neighbours and some compounds at random.
test system: Glutamate receptor ionotropic, NMDA 3A (GRIN3A) ligand-binding domain; experiment: NR3A LBD thermal stabilization by compounds – biophysical, differential scanning fluorimetry, uHTS, primary screen (AID 1259313); conditions: at 25 µM, active compounds read high, 0% = protein alone, 100% = glycine-bound protein

Row | SMILES | Tm shift relative to glycine control
1 | O=C(NCCNc1ccc([N+](=O)[O-])cc1)c1cccc2c(Br)cccc12 | 23.8% (active)
2 | O=C(CC1C(=O)NCCN1CC(c1ccccc1)c1ccccc1)NCC1CCOCC1 (stereo not drawn) | 3.8% (inactive)
3 | O=C(Nn1cc(C(=O)N2CCN(c3ccccc3F)CC2)c2ccccc2c1=O)c1cnccn1 | -1.41% (inactive)
4 | Cc1cc(CN(C)C(=O)c2cc(COc3ccc(C)c(C)c3)on2)n[nH]1 | -0.56% (inactive)
5 | CCN(Cc1ccncc1)C(=O)c1cccc(S(=O)(=O)N2CCOCC2)c1 | 0.46% (inactive)
6 | Cc1sc2ncnc(N3CCC(C(=O)Nc4nc5ccc(Cl)cc5s4)CC3)c2c1C | 7.43% (inactive)
7 | CCC(=O)Nc1cc(C(F)(F)F)ccc1N1CCCC1 | 1.55% (inactive)
8 | C/C(=N/Nc1ccc(Cl)cc1)c1cnnc(-c2ccccc2)n1 | 10.3% (active)
9 | CCNc1nc(N)nc(-c2cc(Cl)ccc2OC)n1 | 1.29% (inactive)
10 | COC(=O)C1=C(C)NC2=C(C(=O)c3ccccc32)C1c1ccc(-c2ccc(C(=O)O)cc2)o1 (stereo not drawn) | 30% (active)
11 | O=c1oc2ccccc2cc1-c1csc(Nc2ccc(O)cc2)n1 | 12.2% (active)
12 | O=C(Cn1c(NCCO)nc2ccccc21)c1ccc(Cl)cc1Cl | -1.09% (inactive)
13 | Cc1cc(=O)oc2cc(OCC3CC(c4ccccc4Cl)=NO3)ccc12 (stereo not drawn) | 11.5% (active)
14 | Cc1ccc(N2C(=O)CN=C2Nc2nc(C)cc(C)n2)cc1 | -1.23% (inactive)
15 | COC(=O)c1nc(NC(=O)c2ccccc2)n[nH]1 | -2.48% (inactive)
16 | O=C(CC1C(=O)NCCN1CC(c1ccccc1)c1ccccc1)NCCc1cn[nH]c1 (stereo not drawn) | -1% (inactive)
17 | CC(C)CNC(=O)COC(=O)c1ccccc1OCC(=O)Nc1ccc(Br)cc1 | 0.17% (inactive)
18 | CCC(C)(C)NC(=O)C(c1cccc(OC)c1OC)N(CC(C)C)C(=O)CCC(=O)Nc1cc(C)on1 (stereo not drawn) | -1.85% (inactive)
19 | COc1ccc(-n2cnnc2SCC(=O)Nc2cccc([N+](=O)[O-])c2)cc1 | -0.86% (inactive)
20 | C=CCn1c(=NC(=O)c2ccc(S(=O)(=O)N3CCCC3)cc2)sc2cc(NC(C)=O)ccc21 | 18.6% (active)
21 | O=C(CCNC(=O)c1ccccc1)NN=Cc1ccc(Br)o1 | -3.41% (inactive)
22 | Cc1nc2ccccc2c(=O)n1NC(=O)c1ccc(Cl)c([N+](=O)[O-])c1 | 0.49% (inactive)

Row | SMILES | Tm shift relative to glycine control
23 | Cc1cc(C)nc(NS(=O)(=O)c2ccc(N/C=C\C(=O)c3cccs3)cc2)n1 | -2.02% (inactive)
24 | COc1ccc(NS(=O)(=O)c2cc(NC(=O)CC(=O)c3ccc([N+](=O)[O-])cc3)ccc2C)cc1 | 24% (active)
25 | COc1cc([N+](=O)[O-])ccc1NC(=O)COC(=O)CCOc1ccc(C)cc1 | 2.57% (inactive)
26 | Cn1c(SCC(=O)Nc2cccc(NC(=O)c3cccs3)c2)nnc1-c1ccncc1 | 2.57% (inactive)
27 | CC(NC(=O)c1cc(=O)[nH]c2ccccc12)c1ccc(F)cc1F (stereo not drawn) | -1.44% (inactive)
28 | Cc1cc(Cl)c(S(=O)(=O)Nc2ccc3c(c2)OCCO3)cc1OCC(N)=O | 5.63% (inactive)
29 | Cc1cnc(CN(C)C(=O)C2CCC(=O)N(CCc3cccc(F)c3)C2)[nH]1 (stereo not drawn) | -3.25% (inactive)
30 | COCCN1C2=C(COC(C)(C)C2)C(=S)NC1c1ccccc1 (stereo not drawn) | -0.64% (inactive)
31 | Cc1occc1C(=O)Nc1cccc(S(=O)(=O)N2CCOCC2)c1 | 0.26% (inactive)
32 | COc1ccc(C)cc1N(C(=O)Cn1nnc(-c2ccc(C)o2)n1)C(C(=O)NC1CCCC1)c1ccncc1 (stereo not drawn) | 0.19% (inactive)
33 | CC(=O)c1sc(N)nc1C | 2.68% (inactive)
34 | O=c1ccn(Cc2ccccc2Cl)cc1 | 0.42% (inactive)
35 | COc1cccc(CNS(=O)(=O)c2csc(C(N)=O)c2)c1 | 2.62% (inactive)
36 | O=C(CSCc1ccc([N+](=O)[O-])cc1)Nc1cccc(C(=O)Nc2ccccc2C(=O)O)c1 | 11.3% (active)
37 | CC(=O)Nc1ccc(OC(=O)COc2ccc(Br)cc2)cc1 | 17.5% (active)
38 | CC(OC(=O)c1cc2ccccc2[nH]1)C(=O)N(C)c1ccccc1 (stereo not drawn) | -1.09% (inactive)
39 | CN(NC(=O)C1CC(=O)N(c2ccccc2)C1)C1=NS(=O)(=O)c2ccccc21 (stereo not drawn) | -0.38% (inactive)
40 | CC(C)NC(=O)CCCn1c(=S)[nH]c2cc3c(cc2c1=O)OCO3 | -1.68% (inactive)
41 | CCOC(=O)c1ccc(NC(=O)c2c(NCc3ccccc3)[nH]c(=O)[nH]c2=O)cc1 | 14.9% (active)
42 | COc1cccc(-n2cc3c(c2-c2ccccc2)c(=O)n(C)c(=O)n3C)c1 | -1.71% (inactive)
43 | CC(C)C(=O)NCc1cc(-c2ccc(Cl)cc2)no1 | 0.32% (inactive)
44 | Cc1ccc(S(=O)(=O)N(c2cccc(C)c2)C2CCS(=O)(=O)C2)cc1 (stereo not drawn) | -3.26% (inactive)

Row | SMILES | Tm shift relative to glycine control
45 | COc1ccc(CNC(=O)COc2ccccc2C(=O)c2cnn(-c3ccccc3)c2)cc1OC | 0.33% (inactive)
46 | CCOC(=O)c1cccc(NC(=O)C2CCCN(S(=O)(=O)c3cnc[nH]3)C2)c1 (stereo not drawn) | -1.2% (inactive)
47 | COc1cc(/C=N/Nc2nc3ccccc3s2)ccc1O | 20.7% (active)
48 | Cn1cccc1C(=O)OCC(=O)NCCc1ccccc1 | -0.25% (inactive)
49 | CCOC(=O)N1CCN(C(=O)COc2ccc(Br)cc2)CC1 | 10.1% (active)
50 | CCN(CC)CC(=O)c1c[nH]c2ccc(OC)cc12 | -2.92% (inactive)
51 | O=C(O)c1ccc2c(c1)C(=O)N(NC(=O)c1ccc(O)cc1)C2=O | 0.18% (inactive)
52 | COCCn1c(=NC(=O)c2ccccc2[N+](=O)[O-])sc2cc(S(C)(=O)=O)ccc21 | 3.81% (inactive)
53 | CCOC(=O)c1nn(-c2ccccc2F)c2nc(Nc3ccccc3)cc(=O)n12 | 0.55% (inactive)
54 | CCOc1ccc(CN2CCN(Cc3ccc(C)o3)CC2CCO)cc1 (stereo not drawn) | 1.84% (inactive)
55 | O=C(C(=O)N1CCc2ccccc2C1)c1c[nH]c2ccccc12 | 1.51% (inactive)
56 | Cc1ccccc1Nc1nc(N)nc(COC(=O)CCC(=O)c2ccc(F)cc2)n1 | -0.42% (inactive)
57 | Cn1c(=O)c2ccccc2n(CC(=O)Nc2ccc3c(c2)OCCO3)c1=O | -1.03% (inactive)
58 | CCOc1cnc(-c2c(-c3ccccc3Cl)noc2C)o1 | -1.94% (inactive)
59 | O=C(CN(Cc1ccc(Br)cc1)S(=O)(=O)c1ccccc1)NCc1ccncc1 | 0.51% (inactive)
60 | O=C1c2ccccc2C(=O)N1CCC#Cc1ccc2cc(C3(O)CCCCC3)oc(=O)c2c1 | 35.3% (active)
61 | Cc1cccc(C=CC(=O)c2ccc(Cl)cc2)c1 | 4.44% (inactive)
62 | C#CCNC(=O)C1=C[C@@H](c2ccccc2)[C@H](CCCO)[C@@H](OCC)O1 | -1.23% (inactive)
63 | O=C(/C=C/c1ccc([N+](=O)[O-])o1)NNC(=O)c1ccc(F)cc1 | -1.3% (inactive)
64 | CCOC(=O)C1CCN(Cc2ccc(-c3ccccc3)cc2)CC1 | -0.95% (inactive)
65 | O=C(CN1CCc2ccccc21)NC(c1ccccc1)c1ccccc1 | -10.2% (inactive)
66 | COc1ccc(S(=O)(=O)N/N=C\c2ccc(OC)c(COc3ccc(C)cc3[N+](=O)[O-])c2)cc1 | 7.36% (inactive)

Row | SMILES | Tm shift relative to glycine control
67 | O=C(Oc1ccc(-c2nnco2)cc1)c1ccc(F)c(S(=O)(=O)N2CCOCC2)c1 | 0.78% (inactive)
68 | O=C(CC1C(=O)NCCN1C(=O)c1ccc([N+](=O)[O-])cc1)Nc1cccc(Cl)c1 (stereo not drawn) | 0.67% (inactive)
69 | Cc1cccc(NC(=S)N2CCC(C(=O)c3ccc(F)cc3)CC2)c1 | -1.17% (inactive)
70 | CCc1ccc(CNC(=O)C2CCN(c3nnc(C)c4c(C)n(-c5ccc(C)cc5)nc34)CC2)cc1 | -2.58% (inactive)
71 | Nc1cccc(S(=O)(=O)Nc2ccc(SC(F)F)cc2)c1 | -8.52% (inactive)
72 | CCOC(=O)CNc1nc(Cl)nc(Nc2ccccc2)n1 | -0.5% (inactive)
73 | Cc1ccc(O)c(NC(=S)NC(=O)COc2ccc(Br)cc2)c1 | 16.9% (active)
74 | CN(C)c1ccc(C2Nc3ccccc3C(=O)N2NS(=O)(=O)c2ccccc2)cc1 (stereo not drawn) | 0.59% (inactive)
75 | O=C(O)c1cccc(S(=O)(=O)N2CC=C(c3ccccc3)CC2)c1 | 1.73% (inactive)
76 | COc1ccc(NC(=O)c2cc(-c3cc(OC)c(OC)c(OC)c3)nc3ccccc23)c(OC)c1 | 1.42% (inactive)
77 | O=S(=O)(NC1CCCCC1N1CCN(c2ccccc2F)CC1)c1ccccc1 (stereo not drawn) | -1.62% (inactive)
78 | Cc1cc([N+](=O)[O-])ccc1NS(=O)(=O)c1ccccc1 | -13.4% (inactive)
79 | Cc1ccc(C(=O)Nc2ccc(NC(=O)c3cccs3)cc2)c(C)c1 | 28.3% (active)
80 | O=C(Nc1nnc(COc2ccccc2)s1)Nc1ccccc1F | 1.33% (inactive)
81 | CCc1cc(-c2nnc(SCC(=O)NC3CC3)n2C)cs1 | -0.41% (inactive)
82 | CS(=O)(=O)N(Cc1ccccc1)c1ccc(C(=O)NN=C2CCCCCC2)cc1 | 0.85% (inactive)
83 | COc1ccc(/C=C/C(=O)OCC(=O)Nc2cccc(Oc3ccccc3)c2)c(OC)c1 | 1.79% (inactive)
84 | Cc1nn(C)c(Cl)c1CN1CCC(Oc2ccc(C(=O)N3CCCC3)cc2)CC1 | 12.6% (active)
85 | COc1cc(CC(=O)NCc2cccs2)cc(OC)c1OC | 2.82% (inactive)
86 | Cc1c(Cl)cccc1NC(=O)CSc1ccc(-c2cccnc2)nn1 | 0.4% (inactive)
87 | Cc1cc(NC(=O)c2ccco2)c(=O)n(Cc2c(F)cccc2Cl)c1 | -1.84% (inactive)
88 | CSc1ccc(/C=N/NC(=O)c2cccc(Cl)c2)cc1 | 19.1% (active)

— PubChem BioAssay AID1259313 (Sanford-Burnham Center for Chemical Genomics, 2017)
